Drawing on PubChem BioAssay (NCI), this text covers growth for 13 compounds.

Some test systems named below: SK-MEL-2 melanoma; EKVX NSCLC; SN12C renal; UO-31 renal; TK-10 renal; ACHN renal; CAKI-1 renal; A498 renal; MOLT-4 leukemia; CCRF-CEM leukemia.
Assay in all cases: NCI-60 one-dose screen, 48 h (100 = growth as untreated, 0 = no growth, -100 = all killed)
Common to all, as to settings: 10 µM unless noted

Compounds without any hit were thinned out: in the full panel of roughly 83,000, 20% have a hit.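 Compound tested at a single concentration for 48 hours in 96-well plates; a percent growth value below 10 was scored as active.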 A number with no mark means an inactive call. Calls of active or inactive are those of the source.

For `CCN1CCN(C(=O)[C@]23CCC(C)(C)C[C@@H]2C2=CC[C@@H]4[C@@]5(C)C/C(=C/c6cccnc6)C(=O)C(C)(C)[C@@H]5CC[C@@]4(C)[C@]2(C)CC3)CC1`, the growth was 41.9% in the assay on SK-MEL-2 melanoma; 25.4% with EKVX NSCLC; 29.5% in the assay with SN12C renal; 33.3% in the assay on UO-31 renal; 52.4% in the assay on TK-10 renal; 33.4% in the assay on ACHN renal. For the same compound, the growth was 31.5% with CAKI-1 renal, 45.1% in the assay on A498 renal and 4.16% (active) in the assay with MOLT-4 leukemia.

On to `CC(C)=CCC[C@](C)(O)[C@H]1CC[C@]2(C)[C@@H]1CC[C@@H]1[C@@]3(C)C/C(=C/c4cccc([N+](=O)[O-])c4)C(=O)C(C)(C)[C@@H]3CC[C@]12C`, for which the growth was 115% in the assay with SK-MEL-2 melanoma; 92.6% with EKVX NSCLC; 81.1% in the assay with SN12C renal; 69.3% in the assay with UO-31 renal; 128% in the assay on TK-10 renal; 98.9% in the assay on ACHN renal. Also, the growth is 51.9% with CAKI-1 renal, 92.6% in the assay with A498 renal and 67.5% in the assay with MOLT-4 leukemia.

For the compound `Brc1cnc2[nH]cc(-c3nnc(-c4ccccc4)o3)c2c1`, the growth is 73.3% in the assay on SK-MEL-2 melanoma; 31.4% in the assay with EKVX NSCLC; 79.9% in the assay with SN12C renal; 45.2% in the assay on UO-31 renal; 58.9% in the assay on TK-10 renal; 28.9% in the assay with ACHN renal. The growth with CAKI-1 renal is 34.2%; in the assay on A498 renal, 47%; with MOLT-4 leukemia, 74.3%.

On to `CC1c2ccccc2N(S(=O)(=O)c2ccccc2)C1C` (stereo unspecified), for which the growth in the assay on SK-MEL-2 melanoma is 76.5%; in the assay with EKVX NSCLC, 92.5%; with SN12C renal, 105%; in the assay with UO-31 renal it was 75.7%; in the assay with TK-10 renal, 100%; with ACHN renal it was 93.6%. Besides, the growth is 74.5% in the assay with CAKI-1 renal, 104% in the assay on A498 renal, 78.2% in the assay with CCRF-CEM leukemia and 75.1% in the assay on MOLT-4 leukemia.

With `c1csc(-c2nc(-c3cc4ccccc4c(N4CCOCC4)n3)cs2)c1`, the growth in the assay with SK-MEL-2 melanoma was 47.4%; in the assay with EKVX NSCLC it was 87.9%; in the assay with SN12C renal, 92.4%; in the assay with UO-31 renal, 71.3%; in the assay on TK-10 renal it was 123%; with ACHN renal it was 85.2%. The growth in the assay on CAKI-1 renal is 84.5%; with A498 renal it was 86.2%; with CCRF-CEM leukemia it was 107%; in the assay with MOLT-4 leukemia, 92.1%.

With `Fc1ccc(Nc2ccc3c(OCCCN4CCOCC4)cccc3n2)cc1F`, the growth in the assay with SK-MEL-2 melanoma is 95.2%; in the assay with EKVX NSCLC it was 81.4%; in the assay with SN12C renal, 81.6%; in the assay with UO-31 renal it was 63.8%; in the assay on TK-10 renal, 92.4%; in the assay with ACHN renal it was 78.3%. Besides, the growth in the assay with CAKI-1 renal is 82.3%; in the assay on A498 renal it was 69.7%; in the assay on CCRF-CEM leukemia it was 69.4%; with MOLT-4 leukemia, 53%.

On to `Nc1c2c(nc3ccc(Cl)cc13)CC(c1ccc(O)cc1)CC2=O` (stereo unspecified), for which the growth is 61.3% in the assay on SK-MEL-2 melanoma; 29.8% with EKVX NSCLC; 58.7% with SN12C renal; 60% in the assay on UO-31 renal; 81.5% in the assay with TK-10 renal; 49.4% in the assay with ACHN renal. Besides, the growth in the assay with CAKI-1 renal was 48.3%; in the assay on A498 renal it was 86.5%; in the assay on CCRF-CEM leukemia, 43.4%; in the assay on MOLT-4 leukemia it was 46.9%.

`Oc1cccc2oc(=S)[nH]c12`: the growth is 109% in the assay on SK-MEL-2 melanoma; 111% in the assay with EKVX NSCLC; 98.6% in the assay with SN12C renal; 72.9% in the assay on UO-31 renal; 106% in the assay on TK-10 renal; 99.7% with ACHN renal. Further, the growth in the assay with CAKI-1 renal was 120%; with A498 renal, 94.8%; in the assay with MOLT-4 leukemia, 99.5%.

For the compound `COc1ccc2[nH]cc(-c3nc(-c4c[nH]c5ncccc45)cs3)c2c1`, the growth was 32.9% with SK-MEL-2 melanoma; 64.4% with EKVX NSCLC; 53.2% in the assay with SN12C renal; 15.1% with UO-31 renal; 31.9% in the assay with TK-10 renal; 19.8% in the assay on ACHN renal. The growth in the assay with CAKI-1 renal is 4.05% (active); in the assay with A498 renal, 10.9%; in the assay with MOLT-4 leukemia, 8.76% (active).

As to `CC1(C)CC[C@]2(CO)CC[C@]3(C)C(=CC[C@@H]4[C@@]5(C)CC[C@H](NCO)C(C)(C)[C@@H]5CC[C@]43C)[C@@H]2C1`, the growth was -38% (active) in the assay on SK-MEL-2 melanoma; 41% in the assay with EKVX NSCLC; -75.2% (active) in the assay with SN12C renal; -58.9% (active) with UO-31 renal; 100% with TK-10 renal; -69.2% (active) in the assay with ACHN renal. For the same compound, the results for the growth in the assay on CAKI-1 renal, in the assay with A498 renal and in the assay with MOLT-4 leukemia were -71.9% (active), 84.2% and -19.7% (active), respectively.

Turning to `Fc1ccc(NCc2nnc(-c3ccc(Cl)cc3)o2)cc1`, the growth in the assay on SK-MEL-2 melanoma is 85.5%; in the assay with EKVX NSCLC, 77%; in the assay with SN12C renal it was 79.4%; in the assay with UO-31 renal, 54.3%; with TK-10 renal, 126%; in the assay with ACHN renal it was 78.7%. The values for the growth in the assay with CAKI-1 renal, with A498 renal and in the assay on MOLT-4 leukemia were 69.8%, 77.2% and 49.6%, respectively.

As to `O=S(=O)(NCCNc1cc(-c2cn(-c3ccccc3)nc2-c2cccc(O)c2)ccn1)c1cccc(F)c1`, the growth in the assay with SK-MEL-2 melanoma was 53.1%; in the assay on EKVX NSCLC, 46.6%; in the assay on SN12C renal, 50.4%; with UO-31 renal, 23.5%; in the assay on TK-10 renal it was 56%; in the assay with ACHN renal, 36.3%. For the same compound, the growth is 44.3% in the assay with CAKI-1 renal, 57.4% with A498 renal and 18.5% in the assay on MOLT-4 leukemia.

As to `C#CCn1c(C)cc(C)c(C#N)c1=O`, the growth is 108% in the assay on SK-MEL-2 melanoma; 99.6% with EKVX NSCLC; 100% with SN12C renal; 85.6% in the assay on UO-31 renal; 94.2% in the assay with TK-10 renal; 106% in the assay with ACHN renal. The values for the growth with CAKI-1 renal, with A498 renal and in the assay with MOLT-4 leukemia were 95.2%, 104% and 111%, respectively.
